Screening results: PubChem, several laboratories
rCAG binder = r(CAG) repeat RNA binding; TO-PRO-1 dye displacement fluorescence; 370,000 compounds, 1.3% hits; inhibition, % at 3 µM;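 active means inhibition above the plate cutoff, the mean of all test compounds on that plate plus 3 SD, cut at about 35% in these data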;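 further: 0% = DMSO alone and 100% = 100 µM mitoxantrone as full dye displacement; higher means more dye released from RNA so lower well fluorescence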
Myeloid diff MLP = promotes myeloid progenitor differentiation. 360,000 compounds, 1% hits. ER-HoxA9 myeloid progenitors, lysozyme-GFP differentiation, flow cytometry. calls only at 10 µM;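 active means normalized GFP-positive differentiation at or above the plate's own cutoff, the solvent-only control mean plus 3 SD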;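 further: cells exposed to compound for four days before flow analysis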
NR3A LBD binder = modulates the human NR3A ligand-binding domain; NR3A LBD differential scanning fluorimetry, Tm shift; 0% = protein alone, 100% = glycine-bound protein; 340,000 compounds, 2.5% hits; Tm shift relative to glycine control, % at 25 µM; AID 1259313;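 active means melting temperature shift of at least 10% of the positive control shift, at one fixed dose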
FAS-TE inh = FAS thioesterase (human) inhibition; P49327; recombinant FAS-TE, OMFH fluorogenic substrate, fluorescence endpoint; inhibition, % at 15 µM; 360,000 compounds, 0.67% hits; AID 602261;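 active means compounds whose normalised, plate-corrected inhibition of enzyme fluorescence in the single-dose primary screen is 50% or more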;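 further: 0% = DMSO with enzyme and 100% = substrate without enzyme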
MPTP block = permeability transition pore inhibition. 360,000 compounds, 1.4% hits. isolated mouse mitochondria, Ca2+ swelling absorbance, 30 min. inhibition, % at 10 µM;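 active means inhibition of 50% or more, scaled per plate between neutral and stimulator controls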;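 further: 0% = DMSO wells given calcium and 100% = 1 mM EGTA wells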
MPTP counter = mitochondrial membrane potential, counter-screen; shares compounds with MPTP block; isolated mitochondria, Rhodamine 123 fluorescence; inhibition, % at 10 µM; 5,000 compounds, 78% hits; AID 624504; in the data active means inhibition above about 22%;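 further: 0% = DMSO vehicle and 100% = positive control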
MPTP abs DR = MPTP inhibition, dose response swelling confirmation; 780 compounds, 58% hits; IC50, µM; isolated mitochondria swelling, absorbance; shares compounds with MPTP block; AID 651561; in the data active means IC50 below about 20 µM
MPTP cs DR = counter-screen for mitochondrial permeability transition pore inhibitors, dose response; shares compounds with MPTP block; isolated mitochondria counterscreen, fluorescence read-out; IC50, µM; 780 compounds, 49% hits; AID 651564; in the data active means IC50 below about 80 µM
An asterisk follows results filed as active; i = inactive; ? = inconclusive; . = not tested or not shown; + = active, no number. Most compounds without a hit are left out; they make up all but 5.7% or so of the library.

SMILES	rCAG binder	Myeloid diff MLP	NR3A LBD binder	FAS-TE inh	MPTP block	MPTP counter	others
COc1ccc2nc(C)cc(SCC(=O)N/N=C/c3cccc4ccccc34)c2c1	8	i	5	1	128*	-7	MPTP abs DR=>100;MPTP cs DR=>80
Nn1c(SCC(=O)Nc2cccc3ccccc23)nnc1-c1cc(-c2ccccc2)n[nH]1	8	.	.	.	.	.
O=C(Nc1cccc(Cl)c1)ON=C1c2ccccc2-c2ccccc21	9	i	5	-20	86*	87*
CC(C)Cn1c(N)c(C(=O)COC(=O)CCc2nc3ccccc3s2)c(=O)n(C)c1=O	-5	i	-2	8	5	.
c1ccc(CC2CCN(C3=Nc4cccc5cccc3c45)CC2)cc1	.	i	-2	5	51*	29*
CCOC(=O)N1CCN(S(=O)(=O)c2c(C)nc3scc(C)n3c2=O)CC1	-2	i	0	-4	-2	.
CN1CCCCC(NC(=O)C23CC4CC(CC(C4)C2)C3)C1=O (centres undefined)	-1	.	.	.	.	.
O=C(COC(=O)C12CC3CC(CC(C3)C1)C2)Nc1nc2c(F)c(F)c(F)cc2s1	5	?	29*	6	70*	40*
Cc1sc2nc(COC(=O)CNC(=O)c3cc(F)ccc3F)[nH]c(=O)c2c1C	1	.	.	.	.	.
CCOC(=O)Cn1cc(CN2C(C(=O)OC)CN(C3CC3)CCS2(=O)=O)nn1 (centres undefined)	1	.	.	.	.	.
CCc1cc[n+](C(C(=S)Nc2cccc(C)c2)=C([O-])c2ccc(C)c([N+](=O)[O-])c2)cc1	9	i	-1	10	-1	.
FC(F)Sc1ccc(NC(=S)NC2CCCCC2)cc1	4	i	15*	16	101*	79*
CN(C)S(=O)(=O)c1ccc(-c2csc(N/N=C/c3ccc(O)cc3)n2)cc1	32	i	23*	20	58*	43*
Cc1ccc(S(=O)(=O)Nc2ccc3nc(N)sc3c2)cc1	17	i	-4	-2	85*	38*
COc1ccc(-n2c(=S)[nH]c3cc(C(=O)O)ccc3c2=O)cc1	1	i	0	-3	0	.
Cc1cc(NS(=O)(=O)c2ccc(NC(=S)NC(=O)c3cccc(S(=O)(=O)N(C)C)c3)cc2)no1	34	i	1	-2	1	.
Cn1nc(-c2ccccc2)c2ncc(C(F)(F)F)cc21	.	i	-2	-2	-1	.
Clc1ccc(OCCCN2CCCCC2)c(Br)c1	-1	i	-5	-6	78*	-3	MPTP abs DR=i;MPTP cs DR=>80
O=C(Nc1cccc(Cl)c1)NC1CC2CCC1C2 (centres undefined)	0	i	-7	10	55*	84*
CCOC(=O)Cn1c(=N)n(CCOc2cccc(C)c2)c2ccccc21	11	i	0	-6	88*	0	MPTP abs DR=5.3*;MPTP cs DR=57*
COc1ccc(C)c2sc(N(CCCN(C)C)C(=O)CS(=O)(=O)c3ccc(F)cc3)nc12	5	i	.	-4	85*	-18	MPTP abs DR=5.7*;MPTP cs DR=>80
Cc1ccc(C2(SCC(N)C(=O)O)c3ccccc3-c3ccccc32)cc1 (centres undefined)	21	i	-10	5	-1	.
O=C(Nc1cccc(Cl)c1)Nc1cccc(Cl)c1	9	i	33*	12	102*	88*
Cc1ccc(-c2csc(NC(=O)CSC3=NCCS3)n2)cc1	6	i	-3	-28	38	.
COc1ccc(CNS(=O)(=O)c2ccc3c(c2)CC(C)N3C(=O)C2CC2)cc1 (centres undefined)	-3	i	-1	2	99*	88*
SMILES	rCAG binder	Myeloid diff MLP	NR3A LBD binder	FAS-TE inh	MPTP block	MPTP counter	others
CCCCCCCCCCCCCCCCn1cc[n+](C)c1	4	.	-359	-110	58*	99*
Cc1nc(N2CCC(C)CC2)c2c(C)c(C(=O)Nc3ccc(C(F)(F)F)cc3)sc2n1	0	i	13*	14	88*	38*
Cc1ccc2cc(/C=N/NC(=O)c3ccccc3O)c(Cl)nc2c1	5	i	19*	-9	61*	82*
C=CCN(CC#CC(=C)C)CC1CC1	0	.	.	.	.	.
CCCN1CCN(C(=S)Nc2ccc([N+](=O)[O-])cc2)CC1	-1	+	1	-7	60*	66*
O=S(=O)(c1cc(F)ccc1F)N1CCN(c2ncnc3ccccc23)CC1	3	.	4	11	95*	92*
COc1ccc(Cc2nc3ccccc3[nH]2)cc1OC	-2	i	0	-7	0	.
O=[N+]([O-])c1cccc(N=Nc2ccc(O)cc2O)c1	16	i	-8	-4	84*	73*
Cc1ccc(C=Nn2c(-c3n[nH]c4c3CCC4)n[nH]c2=S)s1	15	.	.	.	.	.
Cn1c(SCC(=O)Nc2nccs2)nnc1-c1ccc(S(=O)(=O)N2CCCC2)cc1	-4	i	1	-5	2	.
CC1CCCN(CCOCCOc2ccc(Cl)cc2Br)C1 (centres undefined)	-7	i	-14	-1	59*	1	MPTP abs DR=i;MPTP cs DR=>80
Cc1ccc(NC(=O)CN(C)C(=O)COC(=O)CCS(=O)(=O)c2ccc(C)cc2)cc1	-7	i	5	1	0	.
Cc1ccc(-c2cc3nc(NCCc4ccncc4)n(C)c(=O)c3s2)cc1	2	i	.	-6	0	.
CC(C)(C)n1nnnc1CN1CCN2CCCC2C1 (centres undefined)	1	i	1	-10	0	.
CCN(CC)S(=O)(=O)c1ccc(C)c(NC(=S)Nc2cccc(S(=O)(=O)N3CCCCCC3)c2)c1	7	i	1	14	76*	78*
O=[N+]([O-])c1c(NCCO)cc(N2CCCCCC2)c2nonc12	3	i	2	0	1	.
CCc1ccc(OC)c(S(=O)(=O)Nc2ccc(Cc3ccncc3)cc2)c1	-1	i	0	8	79*	83*
O=C(Nc1ccc(F)cc1)OCc1cn(Cc2ccccc2Cl)nn1	0	.	.	.	.	.
O=C(Nc1cccc(S(=O)(=O)N2CCCCCC2)c1)c1cc(=O)c2ccccc2o1	0	i	-3	22	52*	64*
CCOC(=O)c1ccc(NC(=O)CCc2nc(-c3ccc(C)cc3)no2)cc1	-1	i	5	31	85*	85*
COc1ccc(NC(=O)c2cccnc2Sc2ccccc2)c(OC)c1	-4	i	2	1	2	.
Cc1ccc(NC(=O)Cn2cnc3c(NCc4ccccc4)ncnc32)cc1C	1	i	2	-6	4	.
O=c1ccc(S(=O)(=O)N2CCCC2)c[nH]1	0	i	-1	-2	0	.
O=C(CCCNC(=O)c1ccc(Cl)cc1)NCc1ccccc1F	-4	i	2	-4	0	.
